DT40 TDP1 CPT: growth inhibition of DT40 Tdp1-/-;hTDP1 cells with camptothecin (screen for TDP1 inhibitors); chicken DT40 Tdp1-/-;hTDP1 cells + 20 nM CPT, ATP luminescence, 48 h; Potency, µM (top dose mostly 46.2 µM), for inactives: at the top dose activity change, negative = growth inhibition, hits mostly inhibitors; 420,000 tested, 12% active; further: potency means the concentration at half of the fitted maximal effect; nearly all actives have a fitted effect of over 55% in size
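Chicken DT40 Tdp1-/- cells complemented with human TDP1, 400 cells/well, exposed to compounds plus 20 nM camptothecin for at least 48 h at 37 C; viability read as ATP content by CellTiter-Glo luminescence.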
TDP1 cell noCPT: qHTS for Inhibitors of human tyrosyl-DNA phosphodiesterase 1 (TDP1): qHTS in cells in absence of CPT; AID 686978, 2013; DT40 Tdp1-/- hTDP1 cells, no CPT, ATP luminescence, 48 h; Potency, µM (series often up to 46.2 µM), for inactives: top-dose activity change, negative = growth inhibition, usual class: inhibitors; 420,000 tested, 15% active; further: potency means the concentration at half of the fitted maximal effect; nearly all actives have a fitted effect of over 55% in size
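A cellular qHTS used chicken DT40 cells lacking endogenous Tdp1 but carrying stably transfected human TDP1. Compounds were applied without camptothecin, and cell growth kinetics were judged by ATP-dependent luminescence after ≥48 hr.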
HT1080NT lethal: kills 2HG-producing HT-1080-NT fibrosarcoma cells; HT-1080-NT fibrosarcoma viability, CellTiter-Glo ATP luminescence, 48 h; Potency, µM (top dose mostly 46.1 µM), for inactives: at the top dose activity, negative = less viability, most hits filed as cytotoxic; 360,000 tested, 1.6% active; AID 686970;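 further: NT is the 2HG producing partner of a matched IDH1 knockdown line; potency means the concentration at half of the fitted maximal effect; 0% = DMSO-treated cells and -100% = media-only wells without cells; nearly all actives have a fitted effect of over 55% in size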
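HT-1080-NT; 750 cells/well; 5% FBS RPMI; 48 h compound, 37 degrees C; CellTiter-Glo luminescence; curve fitting and curve-class assignment.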
IL1B secr inh: inflammasome signaling inhibition, IL-1 beta readout; 360,000 tested, 4.7% active; activity change, % at 57.5 µM; THP-1 LPS/ATP IL-1B secretion, AlphaLISA, 16 h; hits give low values; in the data active means activity change below about -50%; inconclusive means mostly about -30% to -49%
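THP-1 cells pretreated 1 hr with compounds (up to 57.5 uM final), then stimulated with LPS (250 ng/mL final) plus ATP (1.25 mM final); secreted IL-1B measured by AlphaLISA after 16 hr, decreased signal indicating inhibition.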
HT1080 IDH1KD tx: toxicity to HT-1080 IDH1 knockdown cells (counter line) | HT-1080 IDH1 knockdown viability, ATP luminescence, 48 h | 360,000 tested, 2% active | AID 686971 | Potency, µM (doses to about 46.1 µM), for the others: at the top dose activity, negative = toxicity, hits mostly cytotoxic;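 further: potency means the concentration at half of the fitted maximal effect; 0% = DMSO wells and -100% = cell-free medium wells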
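After a 2 h attachment period, IDH1KD HT-1080 cells took pin-transferred compound for 48 h at 37 °C; ATP-based luminescence after 10 min room-temperature reagent incubation reported viability.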
Active calls of the source: *; ? = inconclusive; nt = no result given; [ ] = another dose, or the depositor's remark. In the library only some 19% were active in any assay of this set; here they are far more common. Unless noted, the call rests on the fitted dose curve; in most records, active means well fitted curve in the direction sought with a large enough effect; inconclusive means small, poorly fitted or top-dose-only effect, or another doubt; inactive means no such curve, though single readings can be large; an effect the other way counts as inactive or inconclusive. Unless noted, on the % scale 0 is the no-effect control and ±100 the full control effect.

SMILES	DT40 TDP1 CPT	TDP1 cell noCPT	HT1080NT lethal	IL1B secr inh	HT1080 IDH1KD tx
CCN1C(=O)[C@H]2[C@@H](c3ccc(-c4ccccc4)cc3)N[C@@](Cc3ccccc3)(C(=O)OC)[C@H]2C1=O	?	18µM*	21%	-53*	-1%
CN(Cc1ccccc1)C(=O)c1cccc(NC(=O)Cc2cccc(NC(=O)C3CCN(C(=O)C4CC4)CC3)c2)c1	?	?	-6%	-5	0%
COc1cc(CNC2CCCC2)cc(Cl)c1OCc1ccccc1F	16µM*	13µM*	?	-76*	13µM*
CC(=O)O[C@H]1C[C@@H]2CC[C@@H]3[C@H](CC[C@@]4(C)[C@H]3C[C@H](N3CC[N+](C)(C)CC3)[C@@H]4OC(C)=O)[C@@]2(C)C[C@@H]1N1CC[N+](C)(C)CC1	-15%	-26%	nt	nt	nt
CCOc1ccc(C(C)=O)cc1CN1C(=O)NC2(CCCCCCC2)C1=O	?	?	-1%	15	10%
Cc1ccc(C=Nc2ccc(N(C)C)cc2)o1	5.2µM*	2.1µM*	-29%	20	?
O=C(COc1ccc(/C=N/NC(=O)c2cc3ccccc3o2)cc1Br)Nc1ccccc1	18µM*	18µM*	-25%	-117*	-2%
COCCCNC(=O)Cc1c(C)c2c(cc(C)c3c(C)c(C)oc32)oc1=O	?	13µM*	7%	30	-8%
CC(C)(CNC(=O)c1cnn(-c2ncc3c(n2)-c2ccccc2CC3)c1C1CC1)N1CCOCC1	-10%[9.04 µM]	1%	nt	nt	nt
O=C1CN(C(=O)c2ccccc2[N+](=O)[O-])C(c2ccccc2)c2cc(Br)ccc2N1 (configuration not stated)	21µM*	?	-13%	25	-9%
CN1CCN(C(=O)C2CCCN(S(=O)(=O)c3ccccc3)C2)CC1 (configuration not stated)	-3%	0%	15%	0	3%
COc1ccc(N(CC(=O)N2CC=C(c3ccccc3)CC2)S(=O)(=O)c2c(C)noc2C)cc1	?	23µM*	7%	9	-4%
Cc1cccc(C)c1NC(=S)N(CCCN1CCCCC1)Cc1ccco1	0%	-3%	-25%	-10	-7%
COCCNC(=O)C1(C)CCCN(CCSc2ccccc2)C1 (configuration not stated)	?	13µM*	9%	12	?
COC(=O)c1c(NC(=O)CN2C(=O)NC3(CCC(C)CC3)C2=O)sc2c1CCC2 (configuration not stated)	15µM*	16µM*	-2%	16	-3%
O=C(COC(=O)COc1ccccc1[N+](=O)[O-])Nc1ccc(S(=O)(=O)N2CCCCC2)cc1	0%	-18%	1%	1	0%
CCOC(=O)C1(CCOC)CCN(C2C3CC4CC(C3)CC2C4)CC1 (configuration not stated)	6%	-21%	4%	0	3%
COc1cccc(-c2ccc3ncnc(N4CCOCC4)c3c2)c1	15µM*	26µM*	nt	nt	nt
Cc1cccc(Cn2cc(C(=O)Nc3ccc(F)c(C(F)(F)F)c3)ccc2=O)c1	23µM*	15µM*	nt	nt	nt
Cc1ccc(Cn2c(=O)n(CCc3ccc(Cl)cc3)c(=O)c3ccccc32)cc1	3%	-13%	nt	nt	nt
Cc1cc(C)c(C#N)c(Sc2nnnn2-c2ccccc2)n1	?	-25%	0%	-8	-7%
CCOC(=O)N1CCN(C(=O)c2ccc(CS(=O)c3cccc(C)c3)o2)CC1 (configuration not stated)	-29%	0%	3%	3	7%
Cc1cccc(NC(=O)c2cc(S(=O)(=O)NCc3ccc4c(c3)OCO4)ccc2F)c1C	-7%	-22%	nt	nt	nt
COc1ccc(Cl)cc1N(CC(=O)NC1CC2CCC1C2)S(=O)(=O)c1ccccc1 (configuration not stated)	21µM*	?	-26%	-10	?
O=C(NNc1ccccc1)Nc1ccccc1F	?	7.3µM*	-8%	-3	-5%
SMILES	DT40 TDP1 CPT	TDP1 cell noCPT	HT1080NT lethal	IL1B secr inh	HT1080 IDH1KD tx
CC(C)(CNC(=O)c1cnn(-c2nccc(-c3cccs3)n2)c1C1CC1)N1CCOCC1	-11%[9.04 µM]	-18%	nt	nt	nt
CC(C)(C)OC(=O)N1CCC(c2c(C(=O)NCCc3ccccc3)cnn2-c2ccc(F)cc2F)CC1	21µM*	18µM*	nt	nt	nt
O=C(Oc1ccccc1Cl)C1CCN(C(=O)c2ccc(F)cc2)CC1	4%	3%	3%	5	-1%
CN(C)c1ccc(/C=C2\SC(=S)N(Nc3ncc(C(F)(F)F)cc3Cl)C2=O)cc1	8.2µM*	8.2µM*	?	-5	?
CCOc1cc(CNc2ccccc2)cc(Br)c1OCc1ccc(F)cc1	?	?	-16%	?	-11%
O=c1c2sc3ccccc3c2n(Cc2ccc(Cl)cc2)c(=O)n1Cc1ccco1	?	8.2µM*	nt	nt	nt
O=C(Cn1c(=O)n(Cc2ccccc2)c(=O)c2sc3ccccc3c21)Nc1ccc(F)cc1	15µM*	15µM*	nt	nt	nt
CCC(C)C(=O)Nc1cc(OC)c(OC)cc1C(=O)O (configuration not stated)	7%	-2%	21%	27	20%
O=C(NCc1cc(C(F)(F)F)ccc1Cl)c1cccc2c1C(=O)c1ccc(N3CCC(N4CCCCC4)CC3)cc1S2(=O)=O	5.2µM*	2.9µM*	-24%	92	-11%
C#CC(=O)N(c1ccc(OC)c(OC)c1)C(C(=O)NC1CCCC1)c1cccs1 (configuration not stated)	0.73µM*	0.65µM*	0.12µM*	-106*	0.58µM*
Cc1ccc(-n2[nH]c(C)c(/C=C3/C=Nc4ccccc43)c2=O)cc1C	-3%	0%	-2%	49	-2%
O=C(Nc1cccc(-c2cn3ccccc3n2)c1)c1cc2ccccc2oc1=O	2.1µM*	3.7µM*	8%	-80*	5%
Cc1cccc(N2CCN(C(=O)CCC(=O)N3CC(C)Oc4ccccc43)CC2)c1C (configuration not stated)	16µM*	13µM*	-26%	-18	-9%
Cn1c2nc(=O)n(-c3ccccc3)c(=O)c-2nc2c1CCCC2	21µM*	?	-11%	11	-13%
CCC(=O)N1c2ccccc2CC1C(=O)NCCCN1CCN(c2cc(C)ccc2C)CC1 (configuration not stated)	21µM*	?	nt	nt	nt
O=C(COc1cccc(NC(=O)c2cccc([N+](=O)[O-])c2)c1)c1ccc(Br)cc1	?	?	-16%	-72*	?
CC(=NNC(=O)c1ccncc1)c1ccc(Cl)cc1Cl	5%	-12%	25%	10	-1%
CCOC(=O)c1c(C)[nH]c(C(=O)COC(=O)c2ccco2)c1C	-19%	-8%	-2%	16	-1%
Cc1cc(C)c2nc(NC(=O)c3ccc(S(=O)(=O)N4CCCC4)cc3)sc2c1	-20%	-23%	nt	nt	nt
Brc1ccc(Sc2cnc3ccccc3n2)cc1	-11%	-22%	17%	-12	6%

Bioassay records deposited in PubChem by National Center for Advancing Translational Sciences (NCATS).
